The nature of experiment [1]: compound effects on lung adenocarcinoma cell viability – A549, calcein-AM fluorescence, 48 h, basal, profiling panel (AID 1162). Note: test concentration not given here. The note with it: higher = more signal.
Experiment [2] can be described thus: compound effects on differentiated 3T3-L1 adipocyte viability – cell-based, 3T3-L1 adipocytes, calcein-AM fluorescence, 48 h, basal, profiling panel (AID 1163). Note: test concentration not given here. The note with it: 3T3-L1 adipocytes viability, higher = more signal.
The nature of experiment [3]: compound effects on hepatocellular carcinoma cell viability – HepG2, calcein-AM fluorescence, 48 h, basal, profiling panel (AID 1164). Note: test concentration not given here. The note with it: higher = more signal.
Experiment [4] in a line: compound effects on multiple myeloma cell viability – MM1S, calcein-AM fluorescence, 48 h, basal, profiling panel (AID 1165).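 Note: viability of MM1S multiple myeloma cells under basal unstimulated conditions; test concentration not given here.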 To be noted: higher = more signal.
Experiment [5] can be described thus: calcein-AM signal in unstimulated myeloma cells – cell-based, calcein-AM fluorescence, 48 h, PK04 Diversity Set, profiling panel (AID 1166).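 Note: cells grown under basal conditions without added stimulus; test concentration not given here.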 The note with it: RPMI8226 myeloma viability, higher = more signal.
A short description of experiment [6]: JC-1 mitochondrial signal, unstimulated HepG2 cells – cell-based, JC-1 fluorescence, 24 h, 100 nL compound, profiling panel (AID 1167). Note: test concentration not given here. To be noted: HepG2 mitochondrial potential, higher = more signal.
Experiment [7] is described as follows: JC-1 mitochondrial signal, unstimulated adipocytes – cell-based, JC-1 fluorescence, 3T3-L1 adipocytes, 24 h, 100 nL compound, profiling panel (AID 1168). Note: test concentration not given here. To be noted: JC-1 mitochondrial fluorescence, higher = more signal, called active from +8 up or from −8 down.
Experiment [8] can be described thus: JC-1 mitochondrial signal, unstimulated myeloma cells – cell-based, JC-1 fluorescence, RPMI8226, 24 h, 100 nL compound, profiling panel (AID 1169). Note: test concentration not given here. To be noted: JC-1 mitochondrial potential fluorescence, higher = more signal.
Experiment [9] in a line: JC-1 mitochondrial signal, unstimulated MM1S myeloma – cell-based, JC-1 fluorescence, 24 h, 100 nL compound, profiling panel (AID 1170). Note: test concentration not given here. The note with it: MM1S mitochondrial potential, higher = more signal.
Experiment [10] is described as follows: resazurin metabolic signal in A549 cells – cell-based, resazurin fluorescence, 24 h, PK04 Diversity Set, profiling panel (AID 1171). Note: test concentration not given here. To be noted: A549 viability, higher = more signal, called active from +8 up or from −8 down. A general note: The colour change of resazurin is a common sign of viable cells or microbes.
A short description of experiment [11]: resazurin metabolic signal in HepG2 cells – cell-based, resazurin fluorescence, 24 h, PK04 Diversity Set, profiling panel (AID 1172). Note: test concentration not given here. To be noted: HepG2 viability, higher = more signal.
The nature of experiment [12]: budding yeast growth changes without added modifier – OD600, strain BY4716, 24 h, basal condition, primary screen (AID 1173). The note with it: S. cerevisiae BY4716 growth, OD600, 24 h; higher = more signal, called active from +8 up or from −8 down.
A short description of experiment [13]: viability profiling in MM1S myeloma cells – cell-based, resazurin fluorescence, basal, 24 h, PK04 Diversity Set, profiling panel (AID 1174). Note: test concentration not given here. The note with it: higher = more signal, called active from +8 up or from −8 down.
Experiment [14] addresses Dihydroorotate dehydrogenase (quinone), mitochondrial (Plasmodium falciparum (isolate 3D7)) (UniProt Q08210). The experiment can be described thus: inhibition of P. falciparum DHODH – biochemical, C-terminal His tag, absorbance 600 nm, primary screen (AID 1175).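 Note: recombinant parasite enzyme with a five histidine tag at its C terminus; test concentration not given here.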 The note with it: PfDHODH enzyme, DCIP absorbance 600 nm; higher = more signal, called active from +8 up or from −8 down.

Experiment [15] can be described thus: inhibition of PAO1 biofilm formation – strain PAO1, LB-PBS medium, absorbance 600 nm, primary screen (AID 1176). Note: test concentration not given here. To be noted: P. aeruginosa PAO1 growth/biofilm, A600, 12 h; higher = more signal.
Experiment [16] in a line: growth modulation of vineyard yeast isolate – strain RM11-1a, OD600, basal, 24 h, primary screen (AID 1177).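 Note: cultures grown under basal conditions with no added stressor; test concentration not given here.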 To be noted: S. cerevisiae RM11-1a growth, OD600, 24 h; higher = more signal, called active from +8 up or from −8 down.
The nature of experiment [17]: growth of efflux-deficient E. coli DRC39 – strain DRC39, OD650, 24 h, E. coli filamentation inducers, primary screen (AID 1178).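 Note: growth measured as culture turbidity by optical density at 650 nm; test concentration not given here.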 To be noted: E. coli DRC39 acrAB, higher = more signal, called active from +8 up or from −8 down.
A short description of experiment [18]: growth of efflux-deficient E. coli DRC39 – strain DRC39, OD650, 48 h, E. coli filamentation inducers, primary screen (AID 1179).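 Note: screen aims at cell division blockers that make cells filament.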 To be noted: E. coli DRC39 delta-acrAB growth, higher = more signal, called active from +8 up or from −8 down.
Experiment [19] in a line: viability profiling in RPMI8226 myeloma cells – cell-based, resazurin fluorescence, basal, 24 h, PK04 Diversity Set, profiling panel (AID 1180).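 Note: RPMI8826 multiple myeloma cell line at 5000 cells per well; test concentration not given here.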 The note with it: higher = more signal.
Experiment [20] deals with E3 ubiquitin-protein ligase XIAP (Homo sapiens) (UniProt P98170). The experiment can be described thus: small molecules binding XIAP protein – biophysical, small-molecule microarray, fluorescence 635 nm, primary screen (AID 1181).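 Note: score merges 667 nm emission and signal to noise over triplicate slides.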 The note with it: higher = more signal.

Calls of active or inactive are those of the source. Unless noted, the rule behind the calls is not given here.

Sequence of E3 ubiquitin-protein ligase XIAP (Homo sapiens) (P98170 whole entry, looked up): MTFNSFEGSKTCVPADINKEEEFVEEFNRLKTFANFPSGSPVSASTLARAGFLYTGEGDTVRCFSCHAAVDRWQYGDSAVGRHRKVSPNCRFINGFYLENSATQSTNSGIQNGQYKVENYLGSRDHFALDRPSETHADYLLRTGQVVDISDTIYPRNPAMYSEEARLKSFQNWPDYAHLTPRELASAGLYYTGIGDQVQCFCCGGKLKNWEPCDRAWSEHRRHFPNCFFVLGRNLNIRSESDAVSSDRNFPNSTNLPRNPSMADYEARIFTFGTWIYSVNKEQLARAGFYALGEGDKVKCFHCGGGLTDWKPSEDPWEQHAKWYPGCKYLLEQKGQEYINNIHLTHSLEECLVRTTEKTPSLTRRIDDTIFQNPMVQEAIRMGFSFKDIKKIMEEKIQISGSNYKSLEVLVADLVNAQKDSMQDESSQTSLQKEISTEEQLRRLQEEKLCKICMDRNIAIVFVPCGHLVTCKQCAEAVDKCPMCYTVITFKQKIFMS
Sequence of Dihydroorotate dehydrogenase (quinone), mitochondrial (Plasmodium falciparum (isolate 3D7)) (Q08210 whole entry, looked up): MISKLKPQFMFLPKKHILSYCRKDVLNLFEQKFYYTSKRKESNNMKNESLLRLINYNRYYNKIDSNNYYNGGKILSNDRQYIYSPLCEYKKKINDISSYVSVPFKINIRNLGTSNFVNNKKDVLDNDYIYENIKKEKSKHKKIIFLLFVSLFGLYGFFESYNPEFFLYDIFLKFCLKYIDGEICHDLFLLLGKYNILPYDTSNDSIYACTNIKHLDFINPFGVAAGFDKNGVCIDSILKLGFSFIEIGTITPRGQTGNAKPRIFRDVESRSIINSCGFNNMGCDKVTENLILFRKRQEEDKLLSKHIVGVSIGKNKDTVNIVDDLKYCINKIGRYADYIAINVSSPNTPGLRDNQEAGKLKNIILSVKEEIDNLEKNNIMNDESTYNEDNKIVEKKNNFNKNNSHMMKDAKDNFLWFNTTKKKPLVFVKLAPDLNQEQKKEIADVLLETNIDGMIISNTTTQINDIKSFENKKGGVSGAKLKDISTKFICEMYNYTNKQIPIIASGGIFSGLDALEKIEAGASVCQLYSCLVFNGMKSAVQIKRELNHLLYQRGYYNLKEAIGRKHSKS

Turning to `CCCNC(=O)OC[C@H]1O[C@H](CCON=C2c3cc(OC)ccc3O[C@H](c3cccc(OC)c3)[C@H]2O)C=C[C@@H]1Oc1ccc(OC)cc1`, the z-score in [1] is 0.111; in experiment [2], 0.752; in [3], -0.0825; in experiment [4] it was -0.187; in experiment [5], -0.572; in [6] it was 1.38. For the same compound, the z-score in experiment [7] was -1.49 (inactive); in experiment [8], 0.0694; in [9], -0.0229; in [10], 0.409 (inactive); in experiment [11], -0.286; in experiment [12], 0.668 (inactive). Besides, the z-score was -0.801 (inactive) in experiment [13]; 0.724 (inactive) in experiment [15]; 0.391 (inactive) in [16]; 0.885 (inactive) in experiment [17]; -0.034 (inactive) in experiment [18]; -0.384 in experiment [19]. For the same compound, the composite z-score in experiment [14] is 0.159 (inactive); in experiment [20], 0.02.
In the case of `O=C1[C@H]2[C@H]3[C@H](O)[C@H](O)CC(=NOCc4ccccc4)[C@H]3CC[C@H]2C(=O)N1C1CCCCC1`, the z-score in experiment [1] is 0.519; in experiment [2], -0.228; in experiment [3] it was 0.734; in experiment [4], -0.618; in experiment [5], -0.498; in experiment [6], -1.3. In addition, the z-score was 0.028 (inactive) in [7]; -0.16 in experiment [8]; -0.847 in experiment [9]; -0.329 (inactive) in experiment [10]; -0.483 in experiment [11]; -0.149 (inactive) in experiment [12]. Also, the z-score in experiment [13] is -0.99 (inactive); in experiment [15], 0.377 (inactive); in [16] it was -0.373 (inactive); in experiment [17], -0.157 (inactive); in [18], -0.414 (inactive); in [19] it was -1.83. The composite z-score was 0.0894 (inactive) in [14] and 0.237 in experiment [20].
Take `COC(=O)[C@@H]1CC[C@H](C)[C@@H](c2ccc(C)cc2)N1C(=O)c1ccc(C=NO[C@@H](C)c2cc(-c3c(C)cc(C)cc3C)no2)cc1`: the z-score in experiment [1] is 0.203; in experiment [2] it was -0.576; in experiment [3] it was 1.38; in [4], -0.56; in experiment [5], 0.148; in [6] it was 3.24. In addition, the z-score in experiment [7] is 0.161 (inactive); in experiment [8], 0.239; in [9], -0.749; in experiment [10] it was -0.462 (inactive); in experiment [11], -0.726; in [12], 1.36 (inactive). The z-score in [13] is -0.321 (inactive); in experiment [15], -0.925 (inactive); in [16] it was 0.378 (inactive); in experiment [17], 0.218 (inactive); in experiment [18] it was 1.04 (inactive); in [19] it was 0.0524. In addition, the composite z-score in experiment [14] was 0.502 (inactive); in [20] it was -0.238.
`CC(C)(C)N1C(=O)[C@H]2[C@H]3[C@H](O)[C@H](O)CC(=NOC[C@@H](O)COCc4ccco4)[C@@H]3CC[C@H]2C1=O`: the z-score in experiment [1] was -0.535; in [2], 0.935; in [3], -0.274; in [4], 0.268; in [5] it was -1.63; in experiment [6] it was -1.12. Moreover, the z-score in [7] was -0.243 (inactive); in [8], 0.431; in [9], 0.325; in [10], -0.0978 (inactive); in experiment [11] it was -0.28; in experiment [12] it was 0.382 (inactive). The z-score was 0.0017 (inactive) in experiment [13]; 0.213 (inactive) in experiment [15]; -0.0396 (inactive) in experiment [16]; -0.323 (inactive) in experiment [17]; -0.253 (inactive) in [18]; 0.589 in experiment [19]. The values for the composite z-score in experiment [14] and in [20] were -0.0796 (inactive) and -0.173, respectively.
